{
  "source": "PubChem BioAssay (NCATS)",
  "note": "Records with an inconclusive call do not appear. A number with no mark means an inactive call. The source made the active and inactive calls. Unless noted, calls follow the shape of the dose curve; as a rule, active = well fitted curve in the direction sought with a large enough effect; inconclusive = small, poorly fitted or top-dose-only effect, or another doubt; inactive = no such curve, though single readings can be large; an effect the other way counts as inactive or inconclusive.",
  "data": [
    {"test": "Cell Viability - LYMP1-002 - Assay at 40 hr (AID 994); also: nearly all actives have a fitted effect of over 60% in size; also: potency is read from the fitted curve at half-maximal effect;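 as to viability change, negative = cytotoxic: 0% = DMSO only and full inhibition = 92 µM tetraoctylammonium bromide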", "conditions": "LYMP1-002 lymphoblastoid cell viability; series mostly up to 92.2 µM; viability change, negative = cytotoxic: at the top concentration", "how_it_was_run": "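LYMP1-002 human lymphoblastoid cells (2500/well, complete medium) were treated with compounds for 40 hr at 37 C. Intracellular ATP was measured by CellTiter-Glo luminescence, and AC50 values came from Hill-equation fits of concentration-response data; tetraoctylammonium bromide was the positive control.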", "units": {"viability change, negative = cytotoxic": "%"}, "values": [
      {"smiles": "CCCCCCCCCCCCCCCC[n+]1ccccc1", "Potency": "7.94 µM (active)"},
      {"smiles": "COc1cc(C=O)ccc1O", "viability change, negative = cytotoxic": -4.67},
      {"smiles": "CCCCC(CC)COC(=O)c1ccccc1C(=O)O", "note": "(centres undefined)", "viability change, negative = cytotoxic": -10.2},
      {"smiles": "Brc1ccccc1-c1ccccc1", "viability change, negative = cytotoxic": -0.94},
      {"smiles": "c1ccc2occc2c1", "viability change, negative = cytotoxic": -3.43},
      {"smiles": "Nc1ccc(O)cc1", "Potency": "50.1 µM (active)"},
      {"smiles": "O=C(NO)c1ccccc1", "viability change, negative = cytotoxic": -17.4},
      {"smiles": "O=C(c1ccccc1)c1ccccc1", "viability change, negative = cytotoxic": -6.99},
      {"smiles": "O=C(Oc1ccccc1)c1ccccc1O", "viability change, negative = cytotoxic": -4.9},
      {"smiles": "C1=CC2C3C=CC(C3)C2C1", "note": "(centres undefined)", "viability change, negative = cytotoxic": -8.97},
      {"smiles": "Oc1ccccc1", "viability change, negative = cytotoxic": 2.9},
      {"smiles": "CC(C)(c1ccc(O)cc1)c1ccc(O)cc1", "Potency": "inactive"},
      {"smiles": "CCCC(=O)c1cc(O)c(O)cc1O", "viability change, negative = cytotoxic": -17.5},
      {"smiles": "CC(=O)OC/C=C(C)/C=C/C=C(C)/C=C/C1=C(C)CCCC1(C)C", "viability change, negative = cytotoxic": -27.9},
      {"smiles": "CC(C)C(C)(C)C(C)(C)C(C)(C)S", "viability change, negative = cytotoxic": -12.5},
      {"smiles": "Nc1cccc2c(N)cccc12", "viability change, negative = cytotoxic": -19.8}
    ]},
    {"test": "qHTS Assay for Identification of Small Molecule Inducers of Hypoxia Response (AID 2120; active = well fitted curve in the direction sought with a large enough effect in the signal ratio, with a control signal flat, not every such curve was filed as active; the % refers to the signal ratio; also: 0% is about no effect)", "conditions": "hypoxia response reporter cells, beta-lactamase ratio readout; series mostly up to 104 µM; activation: at the top concentration", "how_it_was_run": "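HRE-bla ME-180 cells in Opti-MEM with 0.5% dialyzed FBS, pre-plated 4-5 h, then compound titration for 17 h at 37 degrees Celsius. CCF4 loaded 2.5 h at room temperature; 460/530 nm ratio gave %Activity and AC50 for induction.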", "units": {"activation": "%"}, "values": [
      {"smiles": "COc1cc(C=O)ccc1O", "activation": 0.576},
      {"smiles": "CCCCC(CC)COC(=O)c1ccccc1C(=O)O", "note": "(centres undefined)", "activation": -0.4},
      {"smiles": "Brc1ccccc1-c1ccccc1", "activation": 0.848},
      {"smiles": "c1ccc2occc2c1", "activation": 0.262},
      {"smiles": "CC(C)(C)c1ccc(O)c(O)c1", "activation": 2.69},
      {"smiles": "O=C(NO)c1ccccc1", "activation": -0.302},
      {"smiles": "O=C(c1ccccc1)c1ccccc1", "activation": -0.0232},
      {"smiles": "O=C(Oc1ccccc1)c1ccccc1O", "activation": 0.423},
      {"smiles": "C1=CC2C3C=CC(C3)C2C1", "note": "(centres undefined)", "activation": 0.0403},
      {"smiles": "Oc1ccccc1", "activation": 0.0609},
      {"smiles": "CC(C)(c1ccc(O)cc1)c1ccc(O)cc1", "outcome": "inactive"},
      {"smiles": "CCCC(=O)c1cc(O)c(O)cc1O", "activation": -0.146},
      {"smiles": "CC(=O)OC/C=C(C)/C=C/C=C(C)/C=C/C1=C(C)CCCC1(C)C", "activation": 1.57},
      {"smiles": "CC(C)C(C)(C)C(C)(C)C(C)(C)S", "activation": 1.52},
      {"smiles": "Nc1cccc2c(N)cccc12", "activation": 0.087}
    ]},
    {"test": "Cytometric Cell-Based qHTS for Inhibitors of the mTORC1 Signaling Pathway in MEF (Tsc2-/-, p53-/-) Cells (AID 2660);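 also: percent of cells above a phospho-rpS6 to PI ratio cutoff in each well; plate controls were DMSO for no effect and rapamycin for full effect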", "conditions": "mTORC1 pathway cytometry; series mostly up to 38.3 µM; activity change, negative = inhibition: at the top concentration", "how_it_was_run": "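Tsc2-/-, p53-/- MEFs (empty vector) exposed to compound 24 h at 37 C, fixed, stained with Alexa-488 anti-phospho-rpS6 Ser235/236 and propidium iodide. Acumen laser scanning; phospho-S6/PI ratio thresholded against 7.5 nM rapamycin, reported as % positive cells.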", "units": {"activity change, negative = inhibition": "%"}, "values": [
      {"smiles": "Nc1ncnc2n[nH]c(Nc3ccc(F)cc3)c12", "activity change, negative = inhibition": 8.76},
      {"smiles": "COC(=O)C1=CO[C@@H](O)[C@@H]2C(CO)=CC[C@H]12", "activity change, negative = inhibition": 7.27},
      {"smiles": "CCN(CC)CCNC(=O)c1ccc(NS(C)(=O)=O)cc1", "activity change, negative = inhibition": 3.98},
      {"smiles": "O=[N+]([O-])c1ccc(-c2nc(-c3ccc(F)cc3)c(-c3ccncc3)[nH]2)cc1", "activity change, negative = inhibition": -2.85},
      {"smiles": "O=C1NC(=O)/C(=C/c2ccc3c(c2)OC(F)(F)O3)S1", "activity change, negative = inhibition": 4.97},
      {"smiles": "Cc1nn(-c2ccccc2)c(C)c1/C=N/N1CCN(Cc2ccccc2)CC1", "activity change, negative = inhibition": -1.75},
      {"smiles": "Clc1ccc2c(c1)N=C(N1CCNCC1)c1ccccc1N2", "activity change, negative = inhibition": 7.68},
      {"smiles": "N[C@@H](Cn1ccc(=O)c(O)c1)C(=O)O", "activity change, negative = inhibition": 4.45}
    ]}
  ]
}
